Assay outcomes from PubChem.
Glyco luc inh – blocks N-linked glycosylation in D54 reporter cells | AID 588692 | actives 0.23% (n = 360,000) | reporter increase, % at 12.5 µM | D54 ERlucT glycosylation luciferase reporter, 24 h; percent of 100 nM tunicamycin response;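 active = mean luciferase reporter signal, scaled so untreated is 0 and the glycosylation-blocking control 100, at or above a set limit in every replicate; inconclusive = mean reaches the limit but not every replicate does; inactive = mean below the limit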;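 note: luciferase carries N-glycosylation sites so blocking glycosylation raises the light; 0% = median of neutral control wells and 100% = median of 100 nM tunicamycin wells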
ABCB6 inh 2 – human ABCB6 transporter inhibition. K562-ABCB6 porphyrin accumulation, flow cytometry, 1 h; stronger effect = lower value. fluorescence ratio to DMSO, % at 10 µM. actives 0.19% (n = 360,000). AID 602162;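 active = fluorescence ratio to DMSO below 75%, the collection mean minus 3 SD; inconclusive = too few cells collected in the well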;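 note: signal is porphyrin accumulated inside mitochondria; 100% equals median channel fluorescence of DMSO control wells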
Target sequence (Q9NP58 whole entry, looked up): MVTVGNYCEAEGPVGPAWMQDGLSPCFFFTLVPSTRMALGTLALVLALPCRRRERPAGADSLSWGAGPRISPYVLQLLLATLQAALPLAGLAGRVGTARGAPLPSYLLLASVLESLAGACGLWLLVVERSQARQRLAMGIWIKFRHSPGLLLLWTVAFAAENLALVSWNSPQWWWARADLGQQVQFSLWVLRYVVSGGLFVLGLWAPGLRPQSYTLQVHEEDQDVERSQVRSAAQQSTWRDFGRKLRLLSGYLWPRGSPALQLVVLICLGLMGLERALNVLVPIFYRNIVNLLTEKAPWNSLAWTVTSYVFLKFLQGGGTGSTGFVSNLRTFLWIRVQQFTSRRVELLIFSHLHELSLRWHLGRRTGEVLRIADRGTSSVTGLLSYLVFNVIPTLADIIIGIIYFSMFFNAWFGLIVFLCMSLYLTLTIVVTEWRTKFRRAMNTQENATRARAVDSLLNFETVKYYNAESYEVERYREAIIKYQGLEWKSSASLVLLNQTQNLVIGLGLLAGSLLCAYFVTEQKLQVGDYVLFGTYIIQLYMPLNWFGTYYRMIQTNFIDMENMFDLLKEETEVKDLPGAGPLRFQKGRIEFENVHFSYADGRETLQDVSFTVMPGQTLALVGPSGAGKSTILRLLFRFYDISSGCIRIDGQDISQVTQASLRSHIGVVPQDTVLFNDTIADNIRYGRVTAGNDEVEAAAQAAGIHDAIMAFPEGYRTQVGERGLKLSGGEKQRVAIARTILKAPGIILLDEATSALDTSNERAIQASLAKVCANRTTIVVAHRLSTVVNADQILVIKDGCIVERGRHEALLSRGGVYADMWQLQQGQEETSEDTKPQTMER
RAD54 branch – inhibitors of human RAD54 branch migration. AID 602329. inhibition, % at 10.4 µM. Q92698. actives 0.14% (n = 360,000). RAD54 Holliday junction branch migration, FAM/BHQ fluorescence;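 active = mean normalized replicate activity at least 40 and at least half of replicates scoring 40 or more; inconclusive = only one of the two criteria met; inactive = mean below 40 and under half of replicates reaching 40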;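 note: 0% = median of neutral control wells and 100% = median of positive control wells; inhibitors cause a drop in the FAM fluorescence signal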
Vif inh – blocks HIV Vif function | inhibition, % at 7.49 µM | HEK293T cells, Vif self-association by quenched fluorescence, imaging, 24 h | actives 0.35% (n = 340,000); in the data active = inhibition above about 50%, passing the limit was not always enough; inconclusive = no clear call, values can overlap the other calls; inactive = below about 31%
Myeloid diff 2 – myeloid differentiation induction | ER-HoxA9 myeloid progenitors, lysozyme-GFP differentiation, flow cytometry | calls only at 10 µM | actives 1% (n = 360,000) | AID 624256;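 active = normalized GFP-positive differentiation at or above the plate's own cutoff, the solvent-only control mean plus 3 SD; inconclusive = no clear call, values can overlap the other calls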;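 note: cells exposed to compound for four days before flow analysis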
ABCB6 blocker 1 – blocks the human ABCB6 transporter | shares compounds with ABCB6 inh 2 | K562-ABCB6 porphyrin accumulation, flow cytometry, 1 h; stronger effect = lower value | ratio response (% of DMSO), % at 10 µM | 700 tested, under 10 active | AID 602430;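 active = repeat-averaged ratio response below 75% of DMSO, the collection mean minus 3 SD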;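 note: median porphyrin fluorescence at 575 nm with 488 nm excitation from mitochondria; lower ratio means less porphyrin signal so ABCB6 inhibition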
Starred values were filed as active, the others as inactive; i = inactive; u = inconclusive; x = no result shown; + = active, no number; ! = a repeat was not active. Only some compounds are listed: those with a hit (about 1.6% of all), similar ones and a draw of the others.

SMILES	Glyco luc inh	ABCB6 inh 2	RAD54 branch	Vif inh	Myeloid diff 2	others
Nc1c(C(=O)NCc2ccco2)c2nc3ccccc3nc2n1Cc1ccc(F)cc1	1	98	1	-4	+
CCOc1ccccc1-n1c(O)c(C=Nc2ccc(N(CC)CC)cc2)c(=O)[nH]c1=O	29*	137	-17	1	i
O=C(Cc1cccnc1)N1CCCCN2[C@H](C1)[C@@H](c1ccc(C#CC3CC3)cc1)[C@@H]2CO	x	x	-15	x	x
C=CCn1c(O)c(/C=C/C=Nc2ccccc2)c(=O)[nH]c1=O	0	116	x	-4	i
COc1ccc(C#Cc2ccc([C@H]3[C@@H](CO)N4CCCCN(C(=O)Cc5cccnc5)C[C@@H]34)cc2)cc1	x	x	-2	x	x
COC(=O)[C@@H]1N[C@@H]2c3ccc(C4=CCCC4)c(=O)n3C[C@@H]2[C@H]1CO	x	x	-6	x	x
O=c1[nH]c(=O)n(CCc2ccccc2)c(O)c1C=NCCN1CCNCC1	0	112	2	13	i
COC(=O)[C@H]1[C@H](CO)[C@H]2Cn3c(ccc(C4=CCCC4)c3=O)[C@@H]1N2CC1CCCCC1	x	x	-2	x	x
C[n+]1ccc(-c2ccccc2)c2ccccc21	4	96	10	-3	+
CC(C)CCn1c(N)c(C(=O)OCC2CCCO2)c2nc3ccccc3nc21 (centres undefined)	8	107	-8	-2	+
C[N+](C)(C)CC1CCCC(C[N+](C)(C)C)C1=O (centres undefined)	1	43*	x	2	u	ABCB6 blocker 1=68*
COC(=O)[C@H]1[C@H](CO)[C@H]2Cn3c(ccc(-c4ccccc4)c3=O)[C@@H]1N2CC1CCOCC1	x	x	-2	x	x
O=C(Cc1ccccc1)N1CCCCN2[C@H](C1)[C@@H](c1ccc(C#Cc3ccccc3)cc1)[C@@H]2CO	x	x	-13	x	x
CC=Cc1ccc2n(c1=O)C[C@@H]1[C@@H](CO)[C@H](C(=O)OC)[C@H]2N1C(=O)CC (mixture of isomers)	x	x	-9	x	x
ClCCOCCCl	85*	103	-12	-9	i
CCCNC(=O)[C@H]1[C@H](CO)[C@H]2Cn3c(cccc3=O)[C@@H]1N2CCC	x	x	-1	x	x
CN1CCCN(c2ccc([N+](=O)[O-])nc2)CC1	0	96	-6	52*	u
C=C1N2CCC(CC2)C1(O)c1ccc(C)c(C)c1 (centres undefined)	-1	92	-11	51*	i
O=C(CCN1CCOCC1)NCC(=O)Nc1ccc(Br)cc1C(=O)c1ccccc1	-1	70*	-6	2	i	ABCB6 blocker 1=100
CC=Cc1ccc2n(c1=O)C[C@@H]1[C@@H](CO)[C@H](C(=O)OC)[C@H]2N1S(=O)(=O)c1ccccc1C (mixture of isomers)	x	x	-3	x	x
CCOC(=O)c1ccc2[nH]c(-c3ccc(S(=O)(=O)F)cc3)cc(=O)c2c1	5	102	-10	-8	+
CN(C)c1ccc(/C=C/c2cc[n+](C)c3ccccc23)cc1	39*!	832	x	12	u
Cc1cc(C(=O)Nc2ccc3c(c2)OCCO3)nn1C(C)(C)C	0	106	x	8	i
NC(=O)c1cc(N2CC2)c([N+](=O)[O-])cc1[N+](=O)[O-]	1	100	0	78*	i
COc1ccc(-n2c(O)c(/C(C)=N/Nc3ccccc3)c(=O)[nH]c2=O)cc1	0	103	-2	18	i
SMILES	Glyco luc inh	ABCB6 inh 2	RAD54 branch	Vif inh	Myeloid diff 2	others
CCOC(=O)[C@@H]1[C@@H]2NC(=S)N[C@@]1(C)Oc1ccccc12	x	x	-2	x	x
O=C(CCC(=O)N1C[C@H]2C[C@@H](C1)c1cccc(=O)n1C2)NCc1ccc(F)cc1	2	100	-6	1	i
O=c1[nH]c2ccccc2n1C1CCN(Cc2ccc(-c3nc4ccccc4nc3-c3ccccc3)cc2)CC1	x	119	x	x	i
N/C(=N\[N+](=O)[O-])N/N=C/c1ccc(O)cc1	3	102	2	15	i
O=C(Cc1cccnc1)N1CCCCN2[C@@H](CO)[C@H](c3ccc(C#CC4CC4)cc3)[C@@H]2C1	x	x	-4	x	x
COC(=O)[C@@H]1[C@@H](CO)[C@@H]2Cn3c(ccc(-c4ccncc4)c3=O)[C@H]1N2S(=O)(=O)c1ccccc1F	x	x	8	x	x
N#Cc1cccc(-c2ccc([C@@H]3[C@@H](CO)N4CCCCN(C(=O)Cc5cccnc5)C[C@H]34)cc2)c1	x	x	12	x	x
Nc1nonc1C(=O)N/N=C/c1ccc([N+](=O)[O-])o1	30*	101	x	-5	i
O=C(NN=Cc1ccc(N(CCCl)CCCl)cc1)c1cc(=O)[nH]c(=O)[nH]1	0	99	6	3	i
COC(=O)[C@@H]1[C@@H](CO)[C@@H]2Cn3c(ccc(-c4ccccc4)c3=O)[C@H]1N2S(=O)(=O)c1ccccc1C	x	x	2	x	x
COc1ccc(OC(=O)N(C)C[C@H]2OCc3cnnn3CCCC(=O)N([C@@H](C)CO)C[C@H]2C)cc1	1	103	-5	x	i
Fc1ccc(CNCCc2c[nH]c3ccccc23)cc1	-2	69*	0	-1	i	ABCB6 blocker 1=100
COCC(=O)N1[C@@H]2c3ccc(C4=CCCC4)c(=O)n3C[C@H]1[C@H](CO)[C@H]2C(=O)OC	x	x	8	x	x
O=C(Nc1ccc2c(c1)OCO2)c1cn(Cc2ccc(F)cc2)nn1	2	88	-3	53*	i
CC(C)N1C(=O)/C(=C/C=C/c2ccco2)C(=O)N(Cc2ccco2)C1=O	30*	98	-35	u	i
COC(=O)[C@@H]1[C@@H](CO)[C@@H]2Cn3c(ccc(C4=CCCCC4)c3=O)[C@H]1N2C(=O)Cc1ccccn1	x	x	-3	x	x
CC(C)OCCCNC(=O)c1c(N)n(CC2CCCO2)c2nc3ccccc3nc12 (centres undefined)	3	103	x	1	+
O=[N+]([O-])/C=C/c1c(Cl)cccc1Cl	-19	109	x	-3	+
O=C1NC(=O)N(Cc2ccco2)C(=O)/C1=C\c1cccn1CCOc1ccc(Cl)cc1	3	122	x	-1	+
COc1ccc(Cn2c(N)c(C(=O)NCc3ccco3)c3nc4ccccc4nc32)cc1	3	99	2	-12	+
Fc1ccccc1CNCCc1c[nH]c2ccccc12	-3	100	4	-22	i
CCn1ccnc1CN1CCCC(C(=O)c2ccc(SC)cc2)C1 (centres undefined)	-2	182	x	10	+
O=C(Cc1ccccc1)OCn1nnc2ccccc2c1=O	3	89	-1	140*	i
Nc1c(C(=O)NCc2ccco2)c2nc3ccccc3nc2n1Cc1ccccc1	-3	95	x	-3	i
O=C(Cn1ncc2c3ccccc3n(Cc3cccc(Cl)c3)c2c1=O)N1CCC2(CC1)OCCO2	1	102	0	56*	i
O=C1OC(c2ccc([N+](=O)[O-])cc2)=N/C1=C/N1CC2CC(C1)c1cccc(=O)n1C2 (centres undefined)	2	103	x	52*	i
